TDP1 inh – qHTS Assay for Inhibitors of Tyrosyl-DNA Phosphodiesterase (TDP1); Tyrosyl-DNA phosphodiesterase 1 (Homo sapiens), Q9NUW8; recombinant TDP1, AlphaScreen DNA substrate cleavage; Potency, µM (series often up to 130 µM), for the others: top-dose activity change, negative = inhibition, actives largely listed as inhibitors; hit rate 0.28% among 350,000; also: % is scaled to controls: 0 for no effect and ±100 for the full control effect; nearly all actives have a fitted effect of over 40% in size
Target sequence (Q9NUW8 whole entry, looked up): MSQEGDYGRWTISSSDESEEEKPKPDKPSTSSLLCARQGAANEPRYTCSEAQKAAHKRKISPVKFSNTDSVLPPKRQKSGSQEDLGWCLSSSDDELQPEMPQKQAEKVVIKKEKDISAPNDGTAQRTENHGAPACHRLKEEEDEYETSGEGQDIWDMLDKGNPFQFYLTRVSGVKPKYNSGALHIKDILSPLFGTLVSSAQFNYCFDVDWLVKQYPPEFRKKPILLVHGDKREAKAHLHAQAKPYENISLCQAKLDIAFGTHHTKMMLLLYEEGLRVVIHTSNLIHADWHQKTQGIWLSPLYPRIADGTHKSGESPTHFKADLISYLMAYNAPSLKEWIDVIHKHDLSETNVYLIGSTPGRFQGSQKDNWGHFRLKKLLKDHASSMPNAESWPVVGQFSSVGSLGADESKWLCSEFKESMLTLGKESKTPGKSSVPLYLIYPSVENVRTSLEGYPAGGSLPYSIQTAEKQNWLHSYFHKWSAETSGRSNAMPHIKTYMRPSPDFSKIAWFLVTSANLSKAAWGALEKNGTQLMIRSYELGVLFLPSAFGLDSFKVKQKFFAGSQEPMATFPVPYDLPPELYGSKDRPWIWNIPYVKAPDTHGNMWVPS
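Recombinant human Tdp1 (E. coli-expressed, 1 nM final) preincubated with compounds 15 min at room temperature, then 5'-biotin/3'-phosphotyrosine-FITC DNA substrate (15 nM final) added for 5 min. AlphaScreen beads (10 ug/ml final) added 10 min; cleavage lowers signal.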
DT40 TDP1 no CPT – qHTS for Inhibitors of human tyrosyl-DNA phosphodiesterase 1 (TDP1): qHTS in cells in absence of CPT; DT40 Tdp1-/- hTDP1 cells, no CPT, ATP luminescence, 48 h; Potency, µM (series often up to 46.2 µM), for inactives: at the top dose activity change, negative = growth inhibition, most hits filed as inhibitors; hit rate 15% among 420,000; AID 686978, 2013; also: % is scaled to controls: 0 for no effect and ±100 for the full control effect; nearly all actives have a fitted effect of over 55% in size
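Camptothecin absent (DMSO only). Human TDP1-complemented DT40 knockout cells, 400 cells/well, 37 °C for minimum 48 hr; ATP measured via CellTiter-Glo, 30 min dark incubation, luminescence.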
DT40 TDP1 CPT – qHTS for Inhibitors of human tyrosyl-DNA phosphodiesterase 1 (TDP1): qHTS in cells in presence of CPT. chicken DT40 Tdp1-/-;hTDP1 cells + 20 nM CPT, ATP luminescence, 48 h. Potency, µM (series often up to 46.2 µM), without a hit: at the top dose activity change, negative = growth inhibition, hits mostly inhibitors. hit rate 12% among 420,000; also: % is scaled to controls: 0 for no effect and ±100 for the full control effect; nearly all actives have a fitted effect of over 55% in size
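Cell growth measured by CellTiter-Glo luminescence after a minimum 48 h, 37 C compound exposure with 20 nM CPT in Tdp1-knockout DT40 cells stably expressing hTDP1, seeded 400/well; qHTS titration format.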
ClpP mod – qHTS Assay for Activators of ClpP. hit rate 1.9% among 340,000. Potency, µM (doses to about 57.5 µM), inactives show at the top dose activity change, negative = active. AID 651965, 2013. ATP-dependent Clp protease proteolytic subunit (Bacillus subtilis (strain 168)), P80244. purified B. subtilis ClpP, FRET peptide cleavage, 20 min; active = well fitted falling curve with a large enough effect; inconclusive = small, poorly fitted or top-dose-only effect; inactive = no such curve, though single readings can be large or run the other way; also: the source files actives as falling curves though it sought activators and does not explain the sign; nearly all actives have a fitted effect of over 65% in size
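ClpP 10 microg/mL final, pH 8 Tris/KCl buffer with BSA, glycerol, Tween-20; compound pinned in; FRET-FV substrate; RT 20 min; Ex320/Em430; ΔFRET vs ADEP 5.8 microM, DMSO, no enzyme.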
* hit, by the source's call; ! = a repeat was not active. In the library only some 17% were active in any assay of this set; here they are far more common. Unless noted, calls follow the shape of the dose curve; as a rule, active = well fitted curve in the direction sought with a large enough effect; inconclusive = small, poorly fitted or top-dose-only effect, or another doubt; inactive = no such curve, though single readings can be large; an effect the other way counts as inactive or inconclusive. Potency is read from the fitted curve at half-maximal effect.

What do the screens show for `OC(COCc1ccccc1)CN1CCCC1` (stereo not given)?
TDP1 inh: 2%; DT40 TDP1 no CPT: -8%; DT40 TDP1 CPT: -9%; ClpP mod: 1%

What do the screens show for `COC(=O)[C@@H](NC(=O)O[C@H]1C(=O)c2cc(OC)ccc2O[C@@H]1c1ccc(OC)c(Br)c1)C(C)C`?
TDP1 inh: 5%

How did Cc1ccc(C(=O)N2[C@@H]3CN(C)C(=O)[C@@]2(Cc2ccccc2)[C@H]2C(=O)N(Cc4ccccc4)C(=O)[C@@H]32)cc1 do in these assays?
DT40 TDP1 no CPT: inconclusive; DT40 TDP1 CPT: 0.0052µM*; ClpP mod: 1%

How did COCCn1c(=O)c(-c2ccc(F)c(F)c2)nc2cncnc21 do in these assays?
DT40 TDP1 no CPT: -4%; DT40 TDP1 CPT: -4%

What do the screens show for `O=C(COc1ccccc1-c1nnc(-c2ccccc2)o1)Nc1ccc(Br)cc1F`?
TDP1 inh: 2%; DT40 TDP1 no CPT: -30%; DT40 TDP1 CPT: inconclusive; ClpP mod: -2%

How did CCCC12CN3CC(CCC)(CN(C1)C3c1ccc(OCc3ccccc3)cc1)C2=O (stereo not given) do in these assays?
TDP1 inh: 2%; DT40 TDP1 no CPT: inconclusive; DT40 TDP1 CPT: inconclusive; ClpP mod: 2%

How did CC(C)(C)Cc1c(-c2cccc(Br)c2)nc2ccc(Br)cn12 do in these assays?
DT40 TDP1 no CPT: inconclusive; DT40 TDP1 CPT: inconclusive; ClpP mod: -15%

Results for Cc1noc(C)c1-c1cc(N2CCNCC2)ncn1 ?
DT40 TDP1 no CPT: -3%; DT40 TDP1 CPT: -16%

How did Cc1ccc(S(=O)(=O)Nc2cc(C(=O)NCCN(C)C)ccc2N2CCCCC2)cc1 do in these assays?
TDP1 inh: 6%; DT40 TDP1 no CPT: 16µM*; DT40 TDP1 CPT: inconclusive; ClpP mod: -11%

What do the screens show for `Cc1noc(C(=O)N2CC3(C)CC2CC(C)(C)C3)c1Cl` (stereo not given)?
TDP1 inh: -1%; DT40 TDP1 no CPT: 18µM*; DT40 TDP1 CPT: inconclusive; ClpP mod: 1%

How did CCCCNc1nc(N)nc(-c2cc(Cl)ccc2O)n1 do in these assays?
TDP1 inh: 3%; DT40 TDP1 no CPT: 16µM*; DT40 TDP1 CPT: 18µM*; ClpP mod: -9%

How did CNC(=O)c1c(NC(=O)c2ccc(S(=O)(=O)N3CCCc4ccccc43)cc2)sc2c1CCN(C)C2 do in these assays?
DT40 TDP1 no CPT: 13µM*; DT40 TDP1 CPT: 23µM*; ClpP mod: 0%

How did O=c1c2oc3ccccc3c2n(Cc2cccc(Cl)c2)c(=O)n1Cc1ccco1 do in these assays?
TDP1 inh: 8%; DT40 TDP1 no CPT: 16µM*; DT40 TDP1 CPT: 16µM*; ClpP mod: -19%

How did COc1ccc(OC)c(C2CC(=O)Nc3ccc4ccccc4c32)c1 (stereo not given) do in these assays?
TDP1 inh: 5%; DT40 TDP1 no CPT: inconclusive; DT40 TDP1 CPT: inconclusive; ClpP mod: -3%

Results for CCOc1ccc(-c2nnn(CC(=O)c3ccc4c(c3)OCCO4)n2)cc1OCC ?
TDP1 inh: 3%; DT40 TDP1 no CPT: 18µM*; DT40 TDP1 CPT: inconclusive; ClpP mod: -11%

What do the screens show for `CCOc1ccc(N2CC(c3nc4ccccc4n3CCOc3ccccc3)CC2=O)cc1` (stereo not given)?
TDP1 inh: 6%; DT40 TDP1 no CPT: inconclusive; DT40 TDP1 CPT: inconclusive; ClpP mod: -1%

What do the screens show for `Clc1ccccc1Cn1cccc1C1=NC(Cc2ccccc2)CO1` (stereo not given)?
TDP1 inh: 5%; DT40 TDP1 no CPT: -16%; DT40 TDP1 CPT: 4%; ClpP mod: 0%

Results for CN1CCN(C(=S)NC(=O)c2ccccc2Cl)CC1 ?
TDP1 inh: 6%; DT40 TDP1 no CPT: 2%; DT40 TDP1 CPT: 9%; ClpP mod: -2%

What do the screens show for `COc1ccccc1CCNC(=O)c1ccc2c(c1)c(C)c(C)n2C`?
TDP1 inh: 8%; DT40 TDP1 no CPT: 7.3µM*; DT40 TDP1 CPT: 7.3µM*; ClpP mod: -9%

What do the screens show for `COC(=O)Cc1sc(-c2ccccn2)nc1-c1ccccc1`?
TDP1 inh: 6%; DT40 TDP1 no CPT: 16µM*; DT40 TDP1 CPT: inconclusive; ClpP mod: 5%

What do the screens show for `Cc1ccc(S(=O)(=O)NC(=O)C2(C)CCN2C(=O)c2ccc(C(F)(F)F)nc2C)cc1` (stereo not given)?
DT40 TDP1 no CPT: -5%; DT40 TDP1 CPT: -4%; ClpP mod: 0%

What do the screens show for `Cc1ccc(Cl)cc1N1CCN(S(=O)(=O)c2cnc[nH]2)CC1`?
TDP1 inh: 5%; DT40 TDP1 no CPT: inconclusive; DT40 TDP1 CPT: 21µM*; ClpP mod: 0%

What do the screens show for `COc1ccc(C(=O)Oc2cc(/C=N/NC(N)=S)ccc2OC)cc1`?
TDP1 inh: 6%; DT40 TDP1 no CPT: -26%; DT40 TDP1 CPT: -5%; ClpP mod: -1%

What do the screens show for `O=C(C1CCC(CNS(=O)(=O)c2cccc3cccnc23)CC1)N1CCCC1` (stereo not given)?
TDP1 inh: 3%; DT40 TDP1 no CPT: 9%; DT40 TDP1 CPT: 12%; ClpP mod: 0%

How did CCOC(=O)Nc1ccc(Oc2ccccc2)cc1 do in these assays?
TDP1 inh: 1%; DT40 TDP1 no CPT: inconclusive; DT40 TDP1 CPT: inconclusive; ClpP mod: 0%

How did CCCCNc1c(-c2ccc(SC3CCCCC3)cc2)nc2ccccn12 do in these assays?
DT40 TDP1 no CPT: 23µM*!; DT40 TDP1 CPT: 23µM*; ClpP mod: 4%

What do the screens show for `CCOC(=O)c1ccc(N2C(=O)c3[nH]nc(-c4ccc(C)cc4)c3C2c2cccs2)cc1` (stereo not given)?
TDP1 inh: 0%; DT40 TDP1 no CPT: 16µM*; DT40 TDP1 CPT: 16µM*; ClpP mod: 10%

What do the screens show for `CC(=O)C1=CCC(c2ccccc2)N(Cc2ccccc2)C1` (stereo not given)?
DT40 TDP1 no CPT: 15µM*; DT40 TDP1 CPT: inconclusive; ClpP mod: 1%

Results for CCCc1ccc(C(C)NC(=O)c2cnccn2)cc1 (stereo not given) ?
TDP1 inh: 5%; DT40 TDP1 no CPT: 23µM*; DT40 TDP1 CPT: inconclusive; ClpP mod: -1%

How did O=C(NC(=S)N1CCCCC1)c1cccnc1 do in these assays?
TDP1 inh: 6%; DT40 TDP1 no CPT: 3%; DT40 TDP1 CPT: -3%; ClpP mod: -1%

What do the screens show for `COc1ccc(C=C2SC(=O)NC2=O)cc1OC`?
DT40 TDP1 no CPT: 16µM*; DT40 TDP1 CPT: inconclusive

How did CC1CCCCN1C(=O)Cn1c(SCC(=O)N(C)c2ccccc2)nc2ccccc21 (stereo not given) do in these assays?
TDP1 inh: 6%; DT40 TDP1 no CPT: inconclusive; DT40 TDP1 CPT: inconclusive; ClpP mod: 1%

High-throughput results (PubChem)
